PubChem BioAssay AID2289 (National Center for Advancing Translational Sciences (NCATS), 2010)
Screen size: about 340,000 compounds; about 3,300 (0.97%) were called active. Inconclusive results (about 9%) are left out. Calls come from the whole dose curve; as a rule, active = well fitted inhibition curve with a large enough effect; inconclusive = small, poorly fitted or top-dose-only effect, or effect the other way; inactive = flat fitted curve, though single readings scatter. Some of the results follow.

experiment: qHTS Assay for Modulators of miRNAs and/or Inhibitors of miR-21; conditions: HeLa miR-21-FLuc reporter, luciferase luminescence, 48 h; actives lower the signal; note: nearly all actives have a fitted effect of over 55% in size
Method in brief: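 Luminescence from a firefly luciferase reporter carrying a miR-21 binding site downstream, stably expressed under a CMV promoter in HeLa cells that make miR-21 endogenously, reports miRNA modulation after 48 h compound exposure up to approximately 40uM final.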
Potency is the fitted concentration of half-maximal effect.

Potency, active:
Oc1c(/C=N/c2ccccn2)sc2ccccc12 2.07 µM
CN1CCc2c(sc3c2C(=O)NC(c2cccc(OC(=O)c4cccs4)c2)N3)C1 (stereo not drawn) 18.5 µM
COc1cc2c(cc1NC(=O)Cc1ccc(C)cc1)oc1ccccc12 9.27 µM
N/C(=N\OC(=O)c1cccs1)c1cccc(Br)c1 8.26 µM
CC(C)(C)c1ccc(/C=C/C(=O)N2CCOCC2)cc1 6.56 µM
CCN(CC)CCn1c2ccccc2c2nc3ccc([N+](=O)[O-])cc3cc21 14.7 µM
CCn1c(C)cc(/C=C2/SC(=S)NC2=O)c1C 10.4 µM
CC1CCc2c(sc(/N=C/N(C)C)c2C#N)C1 (stereo not drawn) 7.36 µM
Cc1ccccc1-c1ncnn1-c1sc2c(c1C#N)CCCCC2 1.31 µM
O=C(/C=C\c1ccc(-c2cccc([N+](=O)[O-])c2)o1)N1CCOCC1 9.27 µM
CCN(CC)N=Nc1[nH]nc2nc(C)cc(C)c12 16.5 µM
O=S(=O)(Cc1cc(-c2ccc(Cl)cc2)no1)c1ccccc1 4.65 µM
C/C(=N\NC(=O)c1csc(C)c1C)c1ccc(C)s1 13.1 µM
Cc1ccc(Cn2cnc3nc4c(cc3c2=O)CC(C)CC4)cc1 (stereo not drawn) 4.65 µM
CCc1nn2c(=O)cc(COC(=O)c3cccs3)nc2s1 9.27 µM
CC(NC(=O)c1cc(COc2ccccc2)on1)c1nccs1 (stereo not drawn) 2.07 µM
CCC(=O)N1CCc2nc(-c3ccccc3)sc2C1 14.7 µM
C(=C\c1nc(-c2ccccc2)no1)/c1ccccc1 1.04 µM
Clc1ccc(SCc2cn3ccccc3n2)cc1 4.65 µM
NC(=O)c1cnn(-c2ccc3ccccc3c2)c1N 16.5 µM
Cc1csc2ncc(C(=O)NCCc3ccccc3)c(=O)n12 16.5 µM
CCn1c(O)c(N=Nc2ccc3ccccc3n2)c2ccccc21 1.04 µM
O=S(=O)(Cc1cc(-c2ccccc2)no1)c1ccccc1 14.7 µM
COc1ccc(C(=O)OCc2csc(C)n2)c(O)c1 7.36 µM
CN(Cc1ccsc1)C(=O)CCc1nnc(CCCc2ccccc2)o1 11.7 µM
Cc1cc(OCc2cc(C(=O)N3CCCCCC3)no2)cc(C)c1Cl 5.85 µM
CC(=O)c1cnc(Nc2cccc(C)c2)s1 2.93 µM
c1ccc(Nc2nnc(-c3cccnc3)s2)cc1 0.261 µM
N/C(=N\OC(=O)CCC1CCCC1)c1ccccn1 3.29 µM
O=C(Nc1cc2c(cc1C(=O)O)OCCCO2)c1ccc(C(F)(F)F)cc1 7.36 µM
O=C(Nc1ccccc1)OCc1cc(-c2ccccc2Cl)on1 11.7 µM
C=CCN=c1scc(C)n1/N=C/c1ccc(O)c(O)c1 11.7 µM
Cc1oncc1C(=O)Nc1ccc2ccccc2c1 7.36 µM
COc1cccc2[nH]c(=O)c(-c3ccccc3)cc12 1.65 µM
Cc1cccc(NC(=O)c2ccc3c(c2)OCCO3)c1C 4.65 µM
COC(=O)Nc1nnc(/C=C/c2ccc(OC)cc2)s1 4.14 µM
COc1ccc(C2=NN(S(C)(=O)=O)C(c3cccs3)C2)cc1 (stereo not drawn) 2.61 µM
Cc1nnsc1C(=O)NNc1ccc(C(C)C)cc1 13.1 µM
O=C(NCC1CCCO1)c1cc(-c2ccccc2F)no1 (stereo not drawn) 14.7 µM
CC(=O)c1sc(N/N=C\c2ccc(Br)cc2)nc1C 5.21 µM
Fc1cccc(Cl)c1CSc1nnc(-c2ccncc2)o1 14.7 µM
CC(=O)c1sc(NCc2ccc(C)cc2)nc1C 5.21 µM
O=C1c2ccccc2C(=O)c2c1cccc2N1CCOCC1 11.7 µM
Cc1cccc(N(CC(=O)Nc2ccc(-c3nc4ccc(C)cc4s3)cc2)S(C)(=O)=O)c1 4.14 µM
COCc1cc(C)nc2sc(C(=O)Nc3ccccc3F)c(N)c12 18.5 µM
COc1cc(/C=N/Nc2ccc(C(=O)O)cc2)cc(OC)c1OC 2.33 µM
Cc1ccn2c(Nc3ccc4c(c3)OCCO4)c(-c3ccc(Cl)s3)nc2c1 13.1 µM
COc1cc(C)ccc1OCc1cc(C(=O)N(C)CCCN2CCOCC2)no1 6.56 µM
c1ccc(CCn2nnc3ccccc32)cc1 14.7 µM
NNCCc1ccccc1 14.7 µM
CN1N=C(C(=O)Nc2ccc3c(c2)CCC3)CCC1=O 9.27 µM
Cc1cccc(NC(=O)C(=O)NCCCc2ccccc2)c1 16.5 µM
CC1=NN(C(=O)c2ccc(C)o2)C(O)(c2ccccc2)C1 (stereo not drawn) 16.5 µM
COc1cc(C)ccc1OCCCOc1ccccc1Cl 6.56 µM
C=CCn1c(SCC(=O)Nc2ccc(-c3nc4ccc(C)cc4s3)cc2)nnc1-c1ccncc1 8.26 µM
COc1ccc(-n2cnc3cc(NCc4ccco4)ccc32)cc1 14.7 µM
O=C(c1cccc(C(F)(F)F)c1)C1CCCN(C(=O)CN2CCCC2=O)C1 (stereo not drawn) 3.29 µM
COc1ccccc1/C=C/C=N/Nc1cccc(C(=O)O)c1 0.185 µM
COc1ccccc1CN=C1Nc2ccccc2CS1 5.85 µM
Cc1ccccc1OCC1Cc2c(nc(N)c(C#N)c2N)O1 (stereo not drawn) 14.7 µM
O=C(/C=C/Nc1ccc(F)cc1)c1ccc(Br)cc1 0.927 µM
O=C(N/N=C/c1cn(-c2ccccc2)nc1-c1cc2ccccc2o1)c1ccccc1Br 0.927 µM
Nc1c(C(=O)N2CCCCC2)sc2nc3c(cc12)CCCC3 1.31 µM
O=c1oc2ccccc2cc1-c1ccc(O)cc1 4.65 µM
CCOC(=O)c1c(C)[nH]c(N=Nc2ccc(C)cc2C)c1C 10.4 µM
COC(=O)CSc1nc2cc(OC)ccc2cc1C#N 0.233 µM
CCOC(=O)c1c(C)[nH]c(C(=O)OCCOc2ccccc2C)c1C 1.85 µM
Cc1ccc(OCCn2c(=O)n(C)c3ccccc32)cc1 7.36 µM
N#Cc1c(N2CCCC2)nsc1-c1ccccc1 16.5 µM
C=CCN1N=C(/C=C/c2ccc(OC)cc2)CCC1=O 14.7 µM
O=C(CSc1nnc(-c2ccccn2)o1)Nc1cccc(Cl)c1 1.85 µM
CC(=O)c1ccc(NC(=O)/C(Cl)=C/c2ccccc2)cc1 5.21 µM
COc1cc2c(cc1OC)CN(c1ccc(F)cc1[N+](=O)[O-])CC2 13.1 µM
O=C(/C=C/c1nc2ccccc2s1)N1CCCCCC1 2.07 µM
COc1cc(SC)ccc1C(=O)Nc1ccc2c(c1)CCC2 1.31 µM
COc1ccc(-c2nc(C#N)c(NC(C)C)o2)cc1 6.56 µM
Cc1ccc2nc(CNC(=O)c3ccccc3)[nH]c2c1 6.56 µM
O=C(/C=C/c1cccc2ccccc12)N1CCOCC1 6.56 µM
O=c1oc2cc(O)ccc2cc1-c1ccccc1 13.1 µM
CCOC(=O)c1c(C)[nH]c(C(=O)OCc2ccccc2F)c1C 0.414 µM
CN1CCN(c2ccc(NC(=O)c3cc4ccccc4o3)cc2)CC1 0.927 µM
O=C(COc1ccccc1F)Nc1ccc(-c2nc3ccccc3s2)cc1 1.47 µM
COc1ccc(-c2cn3cc(Cl)ccc3n2)cc1OC 13.1 µM
Cn1c(CCN2CCCCCC2)nc2cc(NC(=O)Nc3ccccc3)ccc21 7.36 µM
O=C(Nc1cccnc1)c1cc(-c2cc(Cl)ccc2O)n[nH]1 2.33 µM
CCn1c(C)nc2cc(C(=O)NNC(=S)Nc3ccccc3OC)ccc21 14.7 µM
O=c1cc(-c2ccc(O)cc2)oc2ccccc12 7.36 µM
O=C(NCCC1=CCCCC1)c1cnc2n(c1=O)CCS2 6.56 µM
COc1ccccc1N1CCN(/N=C/c2cccc(Cl)c2)CC1 6.56 µM
CCOC(=O)c1c(C)[nH]c(N=Nc2cccc(OC)c2)c1C 0.927 µM
Cc1nn(CC(=O)Nc2ccccc2C(F)(F)F)c(=O)c2cccn12 16.5 µM
COC(=O)c1ccc(COc2ccc3c(c2)CCC3)o1 5.21 µM
CCc1ccc(OCc2ccc(C(=O)OC)o2)cc1 5.21 µM
Nc1nc(CSC(=S)N2CCOCC2)nc(Nc2ccccc2)n1 3.69 µM
COc1ccccc1/C=C/C=N/NC(=O)c1cccs1 3.69 µM
Cc1cccc(C)c1Nc1nnc(SCc2nc3ccccc3s2)s1 4.65 µM
Nc1c(C(=O)Nc2ccccc2Br)sc2nc(-c3cccs3)ccc12 7.36 µM
C=COC(=O)CSc1nc(-c2cccs2)ccc1C#N 0.927 µM
O=[N+]([O-])c1ccccc1-c1nc(-c2ccc(Br)o2)no1 1.47 µM
O=C(CSc1nccn1-c1ccccc1)Nc1nc2ccccc2s1 6.56 µM
O=C(O)c1ccc(N/N=C/C=C/c2ccccc2[N+](=O)[O-])cc1 4.65 µM
O=C(CCSc1ccccc1Cl)Nc1cccc([N+](=O)[O-])c1 11.7 µM
COc1ccc(-c2csc(N3CCOCC3)n2)cc1OC 5.85 µM
O=C(COc1ccc(Cl)cc1)Nc1ccc(-c2nc3cc(Cl)ccc3o2)c(O)c1 7.36 µM
O=C(CSc1nnc(C2CCCCC2)o1)Nc1ccccc1Cl 7.36 µM
C=CCOc1ccc2c(OC)c3ccoc3nc2c1OC 13.1 µM
O=C(Cc1cccs1)N/N=C/C=C/c1ccccc1[N+](=O)[O-] 6.56 µM
O=C(COC(=O)C1CC1)Nc1ccc(N=Nc2ccccc2)cc1 1.85 µM
